The list is not random: actives were taken first. Their share in the collection is about 7.4%.
hNpr1 antagonist = Natriuretic polypeptide receptor (hNpr1) antagonism - Primary qHTS. hit rate 1.6% among 76,000. HEK293 hNpr1 GloSensor cGMP, ANP-stimulated luminescence. Atrial natriuretic peptide receptor 1 (Homo sapiens), P16066. Potency, µM (top dose mostly 46.3 µM), for the others: at the highest dose activity change, negative = inhibition, usual class: inhibitors; calls by dose curve; further: nearly all actives have a fitted effect of over 60% in size
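Compound pre-incubated 30 min at room temperature on GloSensor-loaded HEK293 cells stably carrying hNpr1 and the pGS-40F cGMP biosensor. Stimulation uses hNppA at 0.1 nM final; luminescence is taken at baseline and 20 min post-agonist.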
NIH3T3 tox = Cytotoxic Profiling in NIH 3T3 Cell Line of Diverse Libraries Using Quantitative High-Throughput Screening. Potency, µM (doses to about 96.7 µM), for the others: top-dose activity change, negative = cytotoxicity, hits mostly inhibitors. hit rate 4.3% among 94,000. NIH 3T3 viability, CellTiter-Glo ATP luminescence, 48-72 h; further: nearly all actives have a fitted effect of over 55% in size
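Cells were seeded at 400 per well, treated with pin-transferred compound, and kept 48 or 72 hr at 37 °C before CellTiter-Glo addition and luminescence imaging of cellular ATP.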
HEK cytotox = Cytotoxic Profiling in HEK 293 Cell Line of Diverse Libraries Using Quantitative High-Throughput Screening; AID 1345083, 2018; hit rate 6.6% among 94,000; HEK 293 viability, ATP luminescence (CellTiter-Glo), 48-72 h; Potency, µM (titrated, usually from 115 µM), for inactives: at the top dose activity change, negative = cytotoxicity, actives largely listed as inhibitors; further: nearly all actives have a fitted effect of over 60% in size
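HEK 293 cells seeded at 250 cells/well were exposed to compound for 48 or 72 hr at 37 degree Celsius. Viability taken as ATP content by CellTiter-Glo luminescence.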
Luciferase inh = Firefly luciferase inhibition profiling of diverse chemical library using quantitative high-throughput screening; Luciferin 4-monooxygenase (Photinus pyralis), P08659; purified P. pyralis luciferase, luminescence, biochemical; Potency, µM (titrated, usually from 115 µM), most hits filed as inhibitors; hit rate 2.5% among 76,000; AID 1347043, 2019; further: nearly all actives have a fitted effect of over 65% in size
Target sequence (P08659 whole entry, looked up): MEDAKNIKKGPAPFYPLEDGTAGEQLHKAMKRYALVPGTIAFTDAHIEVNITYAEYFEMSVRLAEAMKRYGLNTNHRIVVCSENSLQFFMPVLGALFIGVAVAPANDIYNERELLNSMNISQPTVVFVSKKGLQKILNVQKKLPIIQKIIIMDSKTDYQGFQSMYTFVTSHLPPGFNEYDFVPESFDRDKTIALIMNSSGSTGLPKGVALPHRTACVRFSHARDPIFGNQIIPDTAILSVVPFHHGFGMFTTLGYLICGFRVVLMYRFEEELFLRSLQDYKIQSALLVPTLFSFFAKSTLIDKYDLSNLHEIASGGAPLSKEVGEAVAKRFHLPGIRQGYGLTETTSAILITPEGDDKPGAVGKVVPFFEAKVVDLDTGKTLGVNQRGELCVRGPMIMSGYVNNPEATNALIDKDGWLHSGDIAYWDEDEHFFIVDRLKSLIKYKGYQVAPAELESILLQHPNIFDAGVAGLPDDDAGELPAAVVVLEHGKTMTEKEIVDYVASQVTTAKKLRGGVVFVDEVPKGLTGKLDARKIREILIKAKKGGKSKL
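Biochemical qHTS: compound (6-point titration) added to 10uM D-luciferin plus 10uM ATP in Tris acetate pH 7.5 buffer with Mg, Tween-20 and BSA, then purified enzyme at 10nM; light output imaged.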
SNCA expr inh = Primary qHTS assay for inhibitors of alpha-synuclein gene (SNCA) expression. HEK-293 SNCA-luciferase knock-in, luminescence, 24 h. Potency, µM (top dose mostly 57.2 µM), inactives show at the highest dose activity change, negative = inhibition, usual class: inhibitors. hit rate 0.17% among 140,000. AID 1671194, 2021;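 further: plate controls were DMSO cells for no effect and cell-free wells for full effect; nearly all actives have a fitted effect of over 45% in size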
SNCA viab count = GF-AFC viability counterscreen for inhibitors of alpha-synuclein gene (SNCA) expression; HEK-293-SNCA-luc viability, GF-AFC fluorescence, 24 h; Potency, µM (highest dose often 57.1 µM), inactives show at the top dose activity change, negative = cytotoxicity, actives largely listed as cytotoxic; hit rate 0.12% among 150,000; AID 1671193, 2021;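 further: 0% = DMSO-treated cells and -100% = medium-only wells without cells; nearly all actives have a fitted effect of over 30% in size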
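Cytotoxicity counterscreen: after 24 h compound treatment of genome-edited SNCA-luciferase HEK-293 cells, live-cell protease substrate GF-AFC read by fluorescence after 30 min; activity scaled between DMSO (0%) and medium-only (-100%), curves Hill-fitted.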
An asterisk follows results filed as active; ! = not confirmed by another sample; [ ] = another dose, or the depositor's remark. Unless noted, the call rests on the fitted dose curve; in most records, active means well fitted curve in the direction sought with a large enough effect; inconclusive means small, poorly fitted or top-dose-only effect, or another doubt; inactive means no such curve, though single readings can be large; an effect the other way counts as inactive or inconclusive. Unless noted, on the % scale 0 is the no-effect control and ±100 the full control effect; potency means the concentration at half of the fitted maximal effect.

Screening O=C(NCCc1ccccc1)c1cc2n(n1)CC(c1ccc3c(c1)OCO3)OC2 (stereo unspecified) returned hNpr1 antagonist inconclusive, NIH3T3 tox inconclusive, HEK cytotox inconclusive, Luciferase inh inactive, SNCA expr inh -4% and SNCA viab count -6%.
Screening C=CCNC(=O)c1coc(COc2ccc3c(c2)C(c2cccc(C)c2)N(C(=O)C2CC2)CC3)n1 (stereo unspecified) returned hNpr1 antagonist -15%, NIH3T3 tox inconclusive, HEK cytotox 35µM*, Luciferase inh inactive, SNCA expr inh 4% and SNCA viab count -15%.
For c1cc(-c2cc3c(ccn3Cc3ccncc3)c(N3CCOCC3)n2)c2cc[nH]c2c1 the results were hNpr1 antagonist -16%[70.6 µM], NIH3T3 tox 35µM*, HEK cytotox 32µM*, Luciferase inh inactive, SNCA expr inh -9%[87.6 µM] and SNCA viab count -28%[87.6 µM].
COc1ccccc1CC(=O)Nc1ccc2c(N3CCCCC3)ncnc2c1 was read as hNpr1 antagonist inconclusive, NIH3T3 tox inconclusive, HEK cytotox 25µM*, Luciferase inh inactive, SNCA expr inh 9% and SNCA viab count -4%.
`O=C(NCc1ccccc1)c1cn(C2CN(C(=O)Cc3ccccc3)C2)nn1` gave NIH3T3 tox -6%, HEK cytotox -7%, SNCA expr inh -12% and SNCA viab count 12%.
O=C(NC1CCCC1)NC1CCN(Cc2cccc(-c3ccc(F)cc3F)c2)CC1 was read as NIH3T3 tox inconclusive and HEK cytotox 35µM*!.
O=c1[nH]c(C2CCCN(Cc3ccccc3)C2)nc2ccc(F)cc12 (stereo unspecified) was read as hNpr1 antagonist -12%[70.6 µM], NIH3T3 tox 28µM*!, HEK cytotox 50µM*!, Luciferase inh inactive, SNCA expr inh -22%[87.6 µM] and SNCA viab count -16%[87.6 µM].
`COCc1ccc2c(c1)c(OC(C)(C)C(=O)Nc1cc(C)nn1C)nn2Cc1cccnc1` gave hNpr1 antagonist 1%, NIH3T3 tox 40µM*, HEK cytotox inactive, Luciferase inh inactive, SNCA expr inh 6% and SNCA viab count -1%.
CNC(=O)c1cc(C2CC2)nc2c1c(C1CCN(C(=O)N(C)C)C1)nn2C (stereo unspecified) was read as NIH3T3 tox -1% and HEK cytotox -1%.
CC(C)Cn1c(=O)c(C(=O)N2CCN(C(=O)c3ccc(F)cc3)CC2)nc2cccnc21 was read as NIH3T3 tox -22%, HEK cytotox -9%, SNCA expr inh 5% and SNCA viab count -16%.
Cc1ccc(-n2nc(C)c([C@@H]3C=C[C@@H](NCc4ccc(F)cc4)C3)c2C)cc1Cl was read as hNpr1 antagonist -30%[70.6 µM], NIH3T3 tox inconclusive, HEK cytotox 32µM*, Luciferase inh 45µM*, SNCA expr inh -2%[87.6 µM] and SNCA viab count inconclusive.
`COc1ccc(NC(=O)N2CCC(C)(c3noc(C)n3)CC2)cc1OC` gave NIH3T3 tox -15%, HEK cytotox -3%, SNCA expr inh -4% and SNCA viab count 0%.
`CN(C)c1cc(=O)c2ccnc(Nc3cccnc3)c2o1` gave hNpr1 antagonist 2%[70.6 µM], NIH3T3 tox 79µM*, HEK cytotox inactive, Luciferase inh inactive, SNCA expr inh 2%[87.6 µM] and SNCA viab count -5%[87.6 µM].
For COc1ccc(F)cc1-c1cccc(C(=O)NCCNC(=O)c2ccccc2F)c1 the results were NIH3T3 tox inconclusive, HEK cytotox 40µM*, SNCA expr inh 28% and SNCA viab count 6%.
`CN1CCCC1COc1ccc2c(n1)CN(Cc1ccc(C(F)(F)F)cc1)C(=O)CO2` (stereo unspecified) gave hNpr1 antagonist -2%[70.6 µM], NIH3T3 tox inconclusive, HEK cytotox inconclusive, Luciferase inh inactive, SNCA expr inh -11%[87.6 µM] and SNCA viab count -18%[87.6 µM].
Screening O=C(Cc1ccccn1)NC1CCN(c2nccc(Nc3ccccc3F)n2)CC1 returned NIH3T3 tox inconclusive, HEK cytotox -22%, SNCA expr inh inconclusive and SNCA viab count 5%[12.5 µM].
`COc1ccccc1CC(=O)N1CCCN(c2cc(-c3ccccc3)[nH]n2)CC1` gave hNpr1 antagonist -3%, NIH3T3 tox inconclusive, HEK cytotox inconclusive, Luciferase inh inactive, SNCA expr inh inconclusive and SNCA viab count -11%.
Screening CC(=O)Nc1cccc(-c2nc(-c3ccccc3)no2)c1 returned SNCA expr inh -35% and SNCA viab count -16%.
Screening Cc1ccc(-c2noc(-c3nc(-c4cccnc4)no3)n2)cc1 returned hNpr1 antagonist 0%, NIH3T3 tox -6%, HEK cytotox -1%, Luciferase inh inactive, SNCA expr inh 51% and SNCA viab count 1%.
`COc1ccc(C(=O)N2CCC(C(=O)N3CCC(c4ccccc4)CC3)CC2)cc1` gave NIH3T3 tox -34%, HEK cytotox -28%, SNCA expr inh -11% and SNCA viab count -5%.
`O=C(Nc1ccc(Cl)cc1)N1CCC2(C1)C(=O)N(CCc1ccccc1)c1ccccc12` (stereo unspecified) gave hNpr1 antagonist -11%, NIH3T3 tox inconclusive, HEK cytotox 32µM*!, Luciferase inh inactive, SNCA expr inh inconclusive and SNCA viab count -28%.
`COc1ccc(C(=O)N2CC[C@@H]3COCCN(C)[C@@H]3C2)c(OC)c1` gave hNpr1 antagonist -11%, NIH3T3 tox 1%, HEK cytotox inconclusive, Luciferase inh 22µM*, SNCA expr inh 248% and SNCA viab count 3%.
COc1cccc(-c2nccc3c(=O)cc(N4CCOCC4)oc23)c1 was read as hNpr1 antagonist 9%[70.6 µM], NIH3T3 tox 20µM*, HEK cytotox inconclusive, Luciferase inh inactive, SNCA expr inh 40%[87.6 µM] and SNCA viab count -7%[87.6 µM].
For CCn1ncc(NC(=O)Cn2ncc3cc(-c4cccc(C#N)c4)ccc32)n1 the results were hNpr1 antagonist inconclusive, NIH3T3 tox inconclusive, HEK cytotox 25µM*, Luciferase inh inactive, SNCA expr inh -13% and SNCA viab count -13%.
For O=C(O)CCn1ncc2cc(OCC3CCN(C(=O)CC4CC4)CC3)ccc21 the results were hNpr1 antagonist 6%[70.6 µM], NIH3T3 tox 50µM*, HEK cytotox 3%[172 µM], Luciferase inh inconclusive, SNCA expr inh -2%[87.6 µM] and SNCA viab count 0%[87.6 µM].

Compound activity: PubChem BioAssay, National Center for Advancing Translational Sciences (NCATS)
